Only some compounds are listed: those with a hit (about 0.9% of all), similar ones and a draw of the others.
RecA splice inh: Mtb RecA intein splicing inhibition; P9WHJ3; cell-free RecA intein splicing, fluorescence; inhibition, % (concentration not given with the values); 290,000 tested, 0.75% active; AID 2221; in the data active = inhibition above about 30%;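 also: 0% = vehicle wells and 100% = reference inhibitor control wells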
FadD28 FP inh: M. tuberculosis FadD28 bisubstrate binding inhibition; inhibition, % at 12.5 µM; 360,000 tested, 0.22% active; FadD28 bisubstrate probe binding, fluorescence polarization; AID 588549; in the data active = inhibition above about 8.5%, passing the limit was not always enough
BioA inh: blocks M. tuberculosis BioA enzyme activity. purified M. tuberculosis BioA enzyme, plate reader. inhibition, % at 9.99 µM. 360,000 tested, 0.096% active; in the data active = inhibition above about 40%
Mtb UGM inh: Mtb UDP-galactopyranose mutase inhibition; P9WIQ1; purified UGM, fluorescence polarization probe displacement; inhibition, % at 10 µM; 320,000 tested, 0.06% active; in the data active = inhibition above about 10%, passing the limit was not always enough
TcdB GH inh: inhibitors of Clostridioides difficile toxin B glycohydrolase | inhibition, % at 9.99 µM | 350,000 tested, 0.24% active | P18177 | TcdB glycohydrolase enzymatic assay, plate reader; in the data active = inhibition above about 10%
Rv3671c inh: inhibitors of M. tuberculosis serine protease Rv3671c; 320,000 tested, 0.048% active; inhibition, % at 5.96 µM; P9WHR9; in the data active = inhibition above about 38%;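 also: extracellular domain of Rv3671c used as enzyme; 0% = enzyme with DMSO and 100% = no enzyme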
Target sequence (P9WHR9 whole entry, looked up, the tested form may be a part): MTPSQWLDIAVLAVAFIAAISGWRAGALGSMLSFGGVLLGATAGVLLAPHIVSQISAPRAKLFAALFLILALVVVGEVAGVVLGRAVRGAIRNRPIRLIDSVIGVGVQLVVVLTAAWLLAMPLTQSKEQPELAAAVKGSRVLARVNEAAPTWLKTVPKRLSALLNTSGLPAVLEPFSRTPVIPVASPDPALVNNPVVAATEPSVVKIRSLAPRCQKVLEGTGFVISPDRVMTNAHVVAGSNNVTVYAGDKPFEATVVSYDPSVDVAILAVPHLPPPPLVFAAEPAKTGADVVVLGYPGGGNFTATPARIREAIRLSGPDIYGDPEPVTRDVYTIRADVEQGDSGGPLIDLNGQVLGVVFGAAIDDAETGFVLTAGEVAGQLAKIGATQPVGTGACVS
An asterisk follows results filed as active; x = no result given.

SMILES	RecA splice inh	FadD28 FP inh	BioA inh	Mtb UGM inh	TcdB GH inh	Rv3671c inh
C/C=C/c1ccc2c(c1)O[C@@H](CN(C)C(=O)Nc1ccc(OC)cc1)[C@@H](C)CN([C@H](C)CO)S2(=O)=O	x	x	16.6	x	-0.2	x
CC(C)NC(=O)N(C)C[C@@H]1Oc2c(NS(=O)(=O)c3ccc(Cl)cc3)cccc2C(=O)N([C@H](C)CO)C[C@H]1C	x	x	-1.2	x	1.2	x
C[C@H](CO)N1C[C@H](C)[C@H](CN(C)Cc2ccccc2F)Oc2ncc(C#CCN(C)C)cc2C1=O	x	x	-0.1	x	-1.4	x
O=C(Cc1coc2cc(O)ccc12)NNC(=O)c1cccs1	x	-0.4	-1.9	0.5	19.4*	0.6
Cc1cnnn1-c1ccc(C(=O)CCl)cc1	52.5*	-0.1	x	-1.8	x	-7.9
C/C=C/c1cnc2c(c1)C(=O)N([C@@H](C)CO)C[C@H](C)[C@H](CN(C)C(=O)c1cccc(F)c1)O2	x	x	-1.1	x	0.0	x
Cc1cccc(OCC(=O)N/N=C\c2cn(C)c3ccccc23)c1	-0.4	41.1*	0.4	0.1	-0.2	-8.0
Cc1ccc(S(=O)(=O)c2cc3ccccc3oc2=O)cc1	-1.9	-1.3	x	-1.2	x	0.6
O=C1NC(=S)SC1=Cc1ccc(Cl)cc1	x	-1.1	2.0	x	2.5	x
C[C@H](CO)N1C[C@H](C)[C@@H](CN(C)C(=O)CCN2CCCCC2)Oc2ncc(C#CCN(C)C)cc2C1=O	x	x	-0.8	x	-1.0	x
CN1C(=O)c2cc(NC(=O)Nc3ccccc3Cl)ccc2OC[C@H]2O[C@@H](CC(=O)NCCCN3CCOCC3)CC[C@H]21	x	x	1.6	x	10.5*	x
COc1ccc(NC(=S)NC(NC(=O)CCl)C(Cl)(Cl)Cl)c([N+](=O)[O-])c1 (stereo not given)	55.0*	-1.4	-0.7	-0.9	x	-8.9
O=C(C[C@@H]1CC[C@H]2[C@@H](COC[C@@H](O)CN2C(=O)c2ccncc2)O1)NC1CCC1	x	x	-1.7	x	0.4	x
COc1cccc(/C=N/n2c(-c3ccco3)nc3ccccc3c2=O)c1OC	2.0	-3.3	x	10.6*	x	-14.4
CC(C)CS(=O)(=O)C1=NSC2=NC(=O)/C(=C\c3ccc(OC(=O)c4ccco4)cc3)C(=N)N21	41.0*	-1.5	1.3	-1.5	-1.1	-5.2
Cc1ccc(Cn2ccc(=O)c(Cc3c(Cl)cccc3Cl)c2C)cc1	8.9	-4.1	5.7	-0.7	x	-4.6
C[C@@H]1CN([C@H](C)CO)C(=O)c2cc(NC(=O)NC3CCCCC3)ccc2O[C@H]1CN(C)C	x	x	-0.1	x	0.0	x
CO[C@H]1CN(C)C(=O)c2cccc(C#N)c2OC[C@H]2O[C@H](CC[C@@H]2OC)CCN(C)C(=O)[C@H]1C	x	x	-0.6	x	-0.9	x
COc1ccccc1N1C(=O)C(Cl)=C(N2CCCC2)C1=O	-1.0	0.0	-1.0	-0.1	0.0	-5.5
COc1cccc(C(=O)Nc2ccc3c(c2)C(=O)N(C)[C@@H]2CC[C@H](CC(=O)NCCCN4CCOCC4)O[C@@H]2CO3)c1	x	x	-1.2	x	12.4*	x
CC(=O)Oc1ccc(C(=O)Nc2cccc(C(=O)c3cccc(NC(=O)c4ccc(OC(C)=O)cc4)c3)c2)cc1	3.8	-1.7	x	-0.6	x	-51.2
COc1cccc2c1C(=O)c1c(O)c3c(c(O)c1C2=O)C[C@@](O)(C(=O)CO)C[C@@H]3OC1CC(N)C(O)C(C)O1 (stereo not given in full)	x	52.8*	x	x	-15.2	x
COc1cc2c3nnc(-c4ccc(F)cc4)c-3cn(Cc3ccc(C)cc3)c2cc1OC	-74.3	-0.9	-3.2	15.4*	0.4	3.4
C[C@@H]1CN([C@@H](C)CO)C(=O)Cc2cc(NC(=O)Cn3cnnn3)ccc2O[C@@H]1CN(C)Cc1ccc(Cl)c(Cl)c1	x	x	3.3	x	0.0	x
COc1ccc(NC(=O)N(C)C[C@H]2Oc3ccc(NC(=O)Cc4cn(C)c5ccccc45)cc3C(=O)N([C@@H](C)CO)C[C@H]2C)cc1	x	x	-1.6	x	-0.1	x
SMILES	RecA splice inh	FadD28 FP inh	BioA inh	Mtb UGM inh	TcdB GH inh	Rv3671c inh
O=C(Nc1sc2c(c1C(=O)O)CCCC2)c1ccc(Cl)cc1	-1.1	3.5	0.2	2.4	11.7*	6.6
CNC(=O)/C(C#N)=C/c1c(N(Cc2ccccc2)Cc2ccccc2)nc2c(C)cccn2c1=O	31.0*	-6.0	2.3	0.1	x	0.8
O=[N+]([O-])c1ccc(Sc2nnnn2-c2ccccc2)nc1	57.9*	x	x	x	2.0	x
O=C(NCc1ccccc1)c1ccc2c(=O)[nH]c3c(C(=O)NCC4CCCO4)sc(=S)n3c2c1 (stereo not given)	-48.5	23.4*	1.9	0.2	0.2	2.6
CCC(=O)Nc1cccc(-c2nc3ccccc3c(=O)o2)c1	-1.4	-7.9	1.5	-0.5	x	-2.3
Cc1ccc(-c2[nH]nc3c2C(c2ccccc2OC(=O)N2CCOCC2)C(C#N)=C(N)O3)cc1 (stereo not given)	x	x	x	3.7	x	-14.6
CCOc1cc(/C=C2\C(=O)N(c3cccc(C(=O)O)c3)N=C2C(F)(F)F)ccc1OCC(=O)Nc1ccccc1OC	32.8*	x	x	0.9	x	-1.2
O=C(Nc1ccccc1F)N(Cc1ccc(F)cc1)Cc1nc2ccccc2c(=O)[nH]1	2.5	-2.8	x	2.8	24.2*	13.0
COc1ccccc1Nc1nnc(SCc2cc(=O)n3ccsc3n2)s1	x	0.7	-0.8	1.9	14.9*	-1.3
O=c1[nH][nH]c(-c2ccccc2O)c1C(C[N+](=O)[O-])c1ccc(Br)cc1 (stereo not given)	13.5	-35.4	0.5	-1.5	-15.4	-6.9
C/C=C1\NC(=O)[C@H](CC(N)=O)N(C)C(=O)C([C@@H](C)O)NC(=O)C(CCCc2ccc(OC)cc2)NC(=O)[C@H](C(C)C)NC(=O)/C(=C\C)NC(=O)[C@H](O)[C@@H](C[C@@H](O)CCCCCCC)NC(=O)[C@H](C)NC(=O)CN(C)C(=O)[C@H](CCC(N)=O)NC1=O (stereo not given in full)	x	11.5*	5.2	x	1.4	x
Oc1ccc(O)c(C=NNC(=S)NC2CC3CC2C2C=CCC32)c1 (stereo not given)	x	17.8*	-0.2	x	-0.1	x
N#Cc1c(-c2ccccc2)c(-c2ccccc2)nn(CC(=O)NNC(=O)Nc2ccc(Cl)c(Cl)c2)c1=O	10.5	16.9*	-1.0	4.4	x	-255.6
COc1cc(C=C2CN(C)C(=O)C2=O)ccc1O	x	-1.4	12.0	x	21.4*	x
Cc1ccc2ccc[n+](Cc3ccccc3)c2c1	-3.4	-3.7	-0.7	-0.6	10.9*	2.0
C[C@@H]1CCCCO[C@@H](CN(C)S(=O)(=O)c2ccc(F)cc2)[C@H](C)CN([C@@H](C)CO)C(=O)c2cc(NC(=O)NC3CCCCC3)ccc2O1	x	x	-1.4	x	-0.7	x
Cn1cnc([N+](=O)[O-])c1Oc1cccc2ccccc12	36.2*	-0.4	x	1.8	x	-2.9
O=C(NN=C1C2CC3CC(C2)CC1C3)c1ccncc1	-2.4	1.3	-1.4	0.0	x	1.7
Cc1ccc(S(=O)(=O)N[C@@H]2CC[C@H](CC(=O)NC3CCCCC3)O[C@@H]2CO)cc1	x	x	-2.6	x	-0.3	x
O=C1C2C3C=CC(C3)C2C(=O)N1CNc1ccc(O)cc1 (stereo not given)	61.9*	x	x	1.2	x	-11.0
COc1ccc2c3c([nH]c2c1)[C@@H](CO)N(C(=O)c1cccnc1)CC31CN(Cc2cccnc2)C1	x	x	x	x	0.5	x
COc1ccccc1/C=C1\SC(=S)N(CCC(=O)Nc2ccc(C(=O)O)c(O)c2)C1=O	29.5	-5.6	x	0.8	0.7	-46.6

Source: PubChem BioAssay
